Values without a mark were called inactive. How the calls were made is not given here.

The assay can be described thus: hESC survival regulators, cell-based (AID 493140).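 Further: cells exposed to compounds for four days before counting.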 Conditions: human embryonic stem cell survival screen; hits give high values.
On to `CO[C@@H]1[C@H](OC(N)=O)C(O)[C@H](Oc2ccc3c(O)c(NC(=O)c4ccc(O)c(CC=C(C)C)c4)c(=O)oc3c2C)OC1(C)C` (stereo partly drawn), for which the survival is 8.33.
Take `O=P(O)(O)C(O)c1ccc2ccccc2c1` (stereo not drawn): the survival was 93.4.
As to `N#CC(C#N)=C(N)/C(C#N)=C/c1cc(O)c(O)c(O)c1`, the survival was 82.2.
The result for `CC(C)NCC1CCc2cc(CO)c([N+](=O)[O-])cc2N1` (stereo not drawn) reads 28.3.
With `C[C@@]1(OC(=O)/C=C\c2ccccc2)C[C@H](O)[C@@]2(O)C=CO[C@H](OC3OC(CO)C(O)C(O)C3O)C12` (stereo partly drawn), the survival was 6.83.
Regarding `CCCCCCCCCCCCC/C=C/[C@@H](O)[C@H](COP(=O)([O-])OCC[N+](C)(C)C)NC(=O)CCCCCCCCCCCCCCCCC`, the survival is 81.8.
`Cn1cnc2nc(NCCO)nc(NCc3ccccc3)c21`: the survival is 111.
Take `COC1C(O)CC(=O)OC(C)CC=CC=CC(OC2CCC(N(C)C)C(C)O2)C(C)CC(CC=O)C1OC1OC(C)C(OC2CC(C)(O)C(O)C(C)O2)C(N(C)C)C1O` (stereo not drawn): the survival is 3.42.
As to `CCCCC/C=C\C[C@@H](O)/C=C/C=C\CCC(=O)O`, the survival was 67.7.
As to `CCCCC/C=C\C/C=C\C[C@H](O)/C=C/C=C\CCCC(=O)O`, the survival was 91.5.
For `C=Cc1c(C)c2cc3nc(cc4[nH]c(cc5nc(cc1[nH]2)C(C)=C5CCC(=O)O)c(CCC(=O)OC)c4C)[C@@]1(C)C3=CC=C(C(=O)OC)C1C(=O)OC` (stereo partly drawn) (tested in a mixture with another compound), the survival is 12.9.
As to `CCCCC/C=C\C\C=C/C=C/C=C/[C@@H](SCC(N)C(=O)NCC(=O)O)[C@@H](O)CCCC(=O)O` (stereo partly drawn), the survival is 109.
For `CC/C=C\C[C@H](O)/C=C/C=C\C/C=C\C/C=C\CCCC(=O)O`, the survival is 122.
The result for `CCO[C@@H]1O[C@H](C(COCc2ccccc2)OCc2ccccc2)[C@@H](OCc2ccccc2)C1O` (stereo partly drawn) reads 10.8; that for `CCCCCC[C@@H](O)C/C=C\CCCCCCCC(=O)O`, 85.1.
As for `CCCCC/C=C\C[C@@H]1O[C@H]1/C=C/C(O)C/C=C\CCCC(=O)O` (stereo partly drawn), the survival is 93.9.
Turning to `CCCCC[C@H](O)/C=C/C=C/C=C/[C@H](O)C/C=C\CCCC(=O)O`, the survival was 107.
With `C[C@@H](O)CCC[C@H](O)/C=C/[C@H]1[C@H](O)CC(=O)[C@@H]1C/C=C\CCCC(=O)O`, the survival is 111.
As for `CCCCCCCC/C=C\C/C=C\C=C\C(O)CCCC(=O)O` (stereo not drawn), the survival was 116.
Consider `CC/C=C\C/C=C\C/C=C\C/C=C\C=C\C(O)CCCC(=O)O` (stereo not drawn), for which the survival is 128.
Take `CCCCC[C@H](O)/C=C/[C@H]1OC(=O)C[C@H](O)[C@@H]1C/C=C\CCCC(=O)O`: the survival was 110.
As to `CCCCC/C=C\C/C=C\C=C\[C@@H](O)C/C=C\CCCC(=O)O`, the survival was 129.
As to `CCCCC[C@H](O)/C=C/[C@H]1OC(O)C[C@H](O)[C@@H]1C/C=C\CC(=O)O` (stereo partly drawn), the survival was 117.
Turning to `CCCCC[C@H](O)/C=C/C=C\C=C\[C@@H](O)C/C=C\CCCC(=O)O`, the survival is 135.
The result for `C=CCN1/C(=C\CO)[C@@H]2C[C@@H]3[C@H]1CC[C@@]31c3ccccc3N3/C=C4\C5N(/C=C/2C31)c1ccccc1[C@@]51CC[C@@H]2[C@H]1C[C@H]4/C(=C/CO)N2CC=C` (stereo partly drawn) reads 26.5.
For `O=C(O)CCC[C@H](O)\C=C/C=C/C=C/[C@H](O)C/C=C\CCCCCO`, the survival was 75.2.
Turning to `Nc1ncn(C2O[C@H](CO)[C@H](O)[C@@H]2O)c(=O)n1` (stereo partly drawn), the survival was 0.083.
As to `CCCCCCCC[C@@H](O)/C=C/C=C/C=C\[C@@H](O)CCCC(=O)O`, the survival was 96.4.

The record behind these values is PubChem BioAssay.
